Reference: PubChem BioAssay (EPA / NIEHS)
Records with an inconclusive call do not appear. Calls of active or inactive are those of the source. The calls were made as follows, unless noted: active = hit-call score of the fitted dose curve at least 0.9, where 1 is the maximum; inactive = score below 0.9. Peptide text beside a SMILES is read from it.

Legend:
DIO1 (gene 1733) = test: CCTE_GLTED_hDIO1: CCTE's human Deiodinase 1 (DIO1) Inhibition Assay, Great Lakes Toxicology and Ecology Division (GLTED) Lab (AID 2283987; active = hit-call score of the fitted dose curve at least 0.9, where 1 is the maximum;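 also: isolated human DIO1 enzyme in a cell-free setup rather than cells; enzyme activity read as free iodide liberated from substrate via Sandell-Kolthoff colorimetry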)
In short: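 Cell-free human DIO1 enzyme incubated 3 h with test chemical; iodide freed from substrate then measured by Sandell-Kolthoff absorbance. Run in triplicate; loss of signal relative to DMSO taken as inhibition.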

[1] = biological target: Nucleoli Translocation, AR (gene 367) (UniProt P10275); test: UPITT_HCI_U2OS_AR_TIF2_Nucleoli_Antagonist: University of Pittsburgh U2OS Androgen Receptor-Transcriptional Intermediary Factor 2 (AR-TIF2) Antagonism High Content Imaging Assay for Nucleoli Translocation (AID 2283997; active = hit-call score of the fitted dose curve at least 0.9, where 1 is the maximum)
Nucleoli Translocation, AR (gene 367), sequence (P10275 whole entry, looked up): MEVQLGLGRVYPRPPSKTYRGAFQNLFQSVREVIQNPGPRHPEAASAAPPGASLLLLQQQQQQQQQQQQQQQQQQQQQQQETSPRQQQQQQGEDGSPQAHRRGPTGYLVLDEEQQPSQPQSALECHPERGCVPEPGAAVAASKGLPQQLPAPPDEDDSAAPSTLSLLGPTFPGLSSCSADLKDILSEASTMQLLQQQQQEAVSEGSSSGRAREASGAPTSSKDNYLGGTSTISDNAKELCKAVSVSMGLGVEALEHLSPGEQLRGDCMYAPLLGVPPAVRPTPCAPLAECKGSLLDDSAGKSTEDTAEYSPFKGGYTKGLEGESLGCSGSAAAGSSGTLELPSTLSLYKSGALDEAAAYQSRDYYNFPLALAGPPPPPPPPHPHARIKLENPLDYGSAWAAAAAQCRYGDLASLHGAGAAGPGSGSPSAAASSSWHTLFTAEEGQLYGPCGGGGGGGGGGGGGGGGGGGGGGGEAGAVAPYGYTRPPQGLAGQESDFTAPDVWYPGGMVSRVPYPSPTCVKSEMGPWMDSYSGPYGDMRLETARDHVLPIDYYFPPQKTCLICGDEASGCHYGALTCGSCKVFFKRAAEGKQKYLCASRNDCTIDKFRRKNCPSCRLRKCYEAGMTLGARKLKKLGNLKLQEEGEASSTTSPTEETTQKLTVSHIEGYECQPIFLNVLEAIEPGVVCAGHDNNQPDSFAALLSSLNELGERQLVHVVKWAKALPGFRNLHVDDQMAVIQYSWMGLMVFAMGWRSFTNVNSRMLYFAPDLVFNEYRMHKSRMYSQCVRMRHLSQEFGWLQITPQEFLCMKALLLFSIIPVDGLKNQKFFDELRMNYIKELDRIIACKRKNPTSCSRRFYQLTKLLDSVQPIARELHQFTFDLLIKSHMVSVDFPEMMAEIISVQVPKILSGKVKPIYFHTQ
In short: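 Antagonism is read as loss of nucleolar AR-RFP signal relative to DHT, imaged in U2OS cells also carrying GFP-TIF2. Compounds screened at 20 uM final, 0.2% DMSO; primary actives retested in triplicate.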

[2] = biological target: Nucleoli Translocation, AR (gene 367) (UniProt P10275); test: UPITT_HCI_U2OS_AR_TIF2_Nucleoli_Agonist: University of Pittsburgh U2OS Androgen Receptor-Transcriptional Intermediary Factor 2 (AR-TIF2) Agonism High Content Imaging Assay for Nucleoli Translocation (AID 2283998; active = hit-call score of the fitted dose curve at least 0.9, where 1 is the maximum)
In short: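 U2OS cells expressing RFP-tagged human AR and GFP-tagged TIF2; red fluorescence in nucleoli quantified by high-content imaging. Primary screen at 20 uM final (0.2% DMSO); concentration-response 0.195–50 uM (0.5% DMSO), fitted upward versus DMSO.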

[3] = biological target: Ratio of Nucleoli Translocation and Cytoplasm, AR (gene 367) (UniProt P10275); test: UPITT_HCI_U2OS_AR_TIF2_Nucleoli_Cytoplasm_Ratio_Agonist: University of Pittsburgh U2OS Androgen Receptor-Transcriptional Intermediary Factor 2 (AR-TIF2) Agonism High Content Imaging Assay for Ratio of Nucleoli Translocation and Cytoplasm (AID 2284000; active = hit-call score of the fitted dose curve at least 0.9, where 1 is the maximum;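 also: hits raise the red nucleolar to cytoplasm ratio above vehicle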)
Ratio of Nucleoli Translocation and Cytoplasm, AR (gene 367), sequence (P10275 whole entry, looked up): as above
In short: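 Compounds tested at 20 uM final in primary screen (0.2% DMSO) and 0.195-50 uM final in dose-response (0.5% DMSO). Imaging of human U2OS cells bearing RFP-AR and GFP-TIF2; endpoint is nucleoli/cytoplasm red signal ratio, positive direction relative to DMSO.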

[4] = biological target: Ratio of Nucleoli Translocation and Cytoplasm, AR (gene 367) (UniProt P10275); test: UPITT_HCI_U2OS_AR_TIF2_Nucleoli_Cytoplasm_Ratio_Antagonist: University of Pittsburgh U2OS Androgen Receptor-Transcriptional Intermediary Factor 2 (AR-TIF2) Antagonism High Content Imaging Assay for Ratio of Nucleoli Translocation and Cytoplasm (AID 2283999; active = hit-call score of the fitted dose curve at least 0.9, where 1 is the maximum;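 also: antagonists lower the DHT-driven ratio of nucleolar to cytoplasmic red signal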)
In short: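 Read-out is the ratio of nucleolar to cytoplasmic AR-RFP fluorescence, imaged by high-content microscopy in U2OS cells coexpressing TIF2-GFP. Single-point 20 uM screen, triplicate confirmation, then 0.195–50 uM dose response; activity referenced to DHT baseline.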

[5] = CCTE_Harrill_HTTr_Viability_MCF7: CCTE's 6-hour Cell Viability Assessment for the High-Throughput Transcriptomics (HTTr) Platform, in MCF-7 cells cultured in DMEM + 10% fetal bovine serum, Harrill Lab (AID 2284010)
In short: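 PI exclusion, high-content imaging; 8-pt dilution series, 6 h exposure; bidirectional fit vs DMSO (neg. ctrl/baseline); gain of signal = loss of membrane integrity.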

[6] = CCTE_Harrill_HTTr_Apoptosis_MCF7: CCTE's 6-hour Apoptosis Assessment for the High-Throughput Transcriptomics (HTTr) Platform, in MCF-7 cells cultured in DMEM + 10% fetal bovine serum, Harrill Lab (AID 2284011)
In short: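 MCF-7 cells in DMEM + 10% FBS exposed 6 h to chemicals over an eight-point dilution series. Caspase-3/7 activation imaged by high-content CellEvent Green staining; fitted bidirectionally versus DMSO.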

[7] = CCTE_Harrill_HTTr_CellCount_MCF7: CCTE's Cell Proliferation Assessment for the High-Throughput Transcriptomics (HTTr) Platform, Harrill Lab (AID 2284012; active = hit-call score of the fitted dose curve at least 0.9, where 1 is the maximum;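 also: count of Hoechst-stained nuclei per well by high-content imaging in MCF-7 cells; cells exposed to compound for six hours; intended direction is loss of nuclei count meaning fewer cells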)
In short: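 Readout: Hoechst nuclear count by high-content imaging. MCF-7, 8-point dilution series, 6 h exposure. Bidirectional fit vs DMSO baseline.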

[8] = CCTE_Shafer_MEA_acute_spike_number: CCTE's Neural Acute Assay for Total Number of Spikes, Shafer Lab (AID 2284008)
In short: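 Rat primary cortical neurons on 48-well MEA plates, DIV 13 or 15, at 37 C. 40 min baseline then 40 min with compound (0.03-40 uM); spikes detected at 8x rms noise, expressed as percent change from baseline.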

[9] = CCTE_Shafer_MEA_acute_burst_number: CCTE's Neural Acute Assay for Single-Electrode Bursts, Shafer Lab (AID 2284013)
In short: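 Primary rat cortical neurons on 16-electrode MEA wells, DIV 13 or 15, exposed to compound (0.03-40 uM; ≥3 wells); 40-min recordings at 37 C before and after treatment. Burst count expressed as percent change from baseline, DMSO as negative control.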

[10] = CCTE_Shafer_MEA_acute_burst_duration_mean: CCTE's Neural Acute Assay for Mean Burst Duration, Shafer Lab (AID 2284014);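 also: hits are decreases in mean burst duration relative to DMSO controls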
In short: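 Mean burst duration was compared between a 40 min baseline and a 40 min recording in the presence of compound (0.03-40 uM, 37 C), giving percent change per well. Cultures were rat cortical neurons at DIV 13 or 15; wells needed ≥10 active electrodes.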

[11] = CCTE_Shafer_MEA_acute_per_burst_spike_number_mean: CCTE's Neural Acute Assay for Average Number of Spikes Per Burst, Shafer Lab (AID 2284015);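 also: hits are decreases in mean spikes per burst versus baseline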
In short: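 We recorded spontaneous network firing of rat cortical neurons for 40 min before and 40 min during exposure to compound at 0.03-40 uM, at 37 C. Spikes were detected adaptively at 8x rms noise, and the change in average spikes per burst was fitted against DMSO.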

[12] = CCTE_Shafer_MEA_acute_interburst_interval_mean: CCTE's Neural Acute Assay for Mean Interburst Interval, Shafer Lab (AID 2284016);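 also: percent change of mean interburst interval versus each well's own pre-dose baseline; curves fitted for decrease in interburst interval relative to DMSO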
In short: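 MEA recording of spontaneous network bursting in primary rat cortical cultures; mean interburst interval was compared before and after a 40-min compound exposure (0.03-40 uM) and expressed as percent change, relative to DMSO.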

[13] = CCTE_Shafer_MEA_acute_burst_percentage_mean: CCTE's Neural Acute Assay for Percentage of Spikes in a Burst, Shafer Lab (AID 2284017)
In short: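 Compounds were tested at 0.03-40 uM on primary rat cortical neuron networks grown over microelectrodes, with at least three wells per compound. Spontaneous firing was recorded for 40 min before and 40 min after dosing, and the change in burst percentage was computed per well.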

[14] = CCTE_Shafer_MEA_acute_burst_percentage_std: CCTE's Neural Acute Assay for Standard Deviation of Burst Percentage, Shafer Lab (AID 2284018);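 also: fitted in the negative direction so actives lower burst percentage SD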
In short: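 Value is percent change from baseline in the across-electrode SD of spikes-in-bursts percentage, wells with >/= 10 active electrodes. Acute 40-min exposure to 0.03-40 uM on DIV 13 or 15 rat cortical cultures, recorded at 37 C after 40-min baseline.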

[15] = CCTE_Shafer_MEA_acute_per_network_burst_spike_number_mean: CCTE's Neural Acute Assay for Average Number of Spikes in a Network Burst, Shafer Lab (AID 2284019)
In short: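 Percent change from baseline in mean spikes per network burst, spikes detected at 8x rms noise. Each compound at 0.03-40 uM in at least three wells of rat cortical cultures, recorded 40 min before and 40 min during exposure.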

[16] = CCTE_Shafer_MEA_acute_per_network_burst_spike_number_std: CCTE's Neural Acute Assay for Standard Deviation of Number of Spikes in a Network Burst, Shafer Lab (AID 2284020);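 also: fitted for decrease in spike-number SD versus DMSO so actives lower it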
In short: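 Endpoint: percent change from 40 min baseline in standard deviation of spikes per network burst, after 40 min compound exposure (0.03-40 uM, 37 C). Cortical rat neurons on MEA at DIV 13 or 15; spikes detected at 8x rms noise, 300-5000 Hz band-pass.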

PGR (gene 5241) = PGR (gene 5241) (UniProt P06401); test: TOX21_PR_LUC_Followup_Antagonist: Tox21 HEK293 Progesterone Receptor (PR) Antagonism Luciferase Follow-Up Assay (AID 2283938; active = hit-call score of the fitted dose curve at least 0.9, where 1 is the maximum;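 also: curve fitted upward as signal gain over DMSO baseline despite antagonist label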)
PGR (gene 5241), sequence (P06401 whole entry, looked up): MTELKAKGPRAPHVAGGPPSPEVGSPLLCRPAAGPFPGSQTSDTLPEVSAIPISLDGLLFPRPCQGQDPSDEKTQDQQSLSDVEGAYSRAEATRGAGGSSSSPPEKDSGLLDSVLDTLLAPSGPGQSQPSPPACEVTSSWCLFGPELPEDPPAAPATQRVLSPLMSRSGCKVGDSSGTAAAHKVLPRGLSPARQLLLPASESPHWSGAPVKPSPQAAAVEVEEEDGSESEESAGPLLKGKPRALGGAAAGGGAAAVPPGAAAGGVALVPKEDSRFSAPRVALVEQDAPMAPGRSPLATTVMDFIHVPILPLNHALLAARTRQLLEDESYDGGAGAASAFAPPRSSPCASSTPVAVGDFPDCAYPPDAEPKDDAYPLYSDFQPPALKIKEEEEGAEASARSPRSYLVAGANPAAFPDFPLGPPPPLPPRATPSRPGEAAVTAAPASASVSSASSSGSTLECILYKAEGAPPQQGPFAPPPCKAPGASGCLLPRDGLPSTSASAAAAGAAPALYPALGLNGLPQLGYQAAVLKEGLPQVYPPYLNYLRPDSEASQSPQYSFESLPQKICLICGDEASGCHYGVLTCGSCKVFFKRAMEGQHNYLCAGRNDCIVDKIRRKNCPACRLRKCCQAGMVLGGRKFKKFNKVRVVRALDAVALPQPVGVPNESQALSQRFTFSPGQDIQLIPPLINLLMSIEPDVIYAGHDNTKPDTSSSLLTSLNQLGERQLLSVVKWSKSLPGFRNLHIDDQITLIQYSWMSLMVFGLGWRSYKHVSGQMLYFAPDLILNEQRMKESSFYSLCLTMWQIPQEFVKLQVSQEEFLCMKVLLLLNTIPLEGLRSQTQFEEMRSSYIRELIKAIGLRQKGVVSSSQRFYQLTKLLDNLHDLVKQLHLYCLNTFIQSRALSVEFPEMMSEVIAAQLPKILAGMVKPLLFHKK
In short: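 HEK293-PR-A-luc cells, 3,000/well, preincubated 5 h at 37C before compound addition in DMSO; 16 h compound exposure at 37C. ONE-Glo luciferase luminescence read after 30 min at room temperature, fitted relative to DMSO baseline.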

[17] = TOX21_PR_LUC_Followup_Antagonist_viability: Viability Assessment in the Tox21 HEK293 Progesterone Receptor (PR) Antagonism Luciferase Follow-Up Assay (AID 2283940; active = hit-call score of the fitted dose curve at least 0.9, where 1 is the maximum)
In short: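 Read-out: CellTiter-Glo ATP luminescence, loss of signal taken as reduced viability. Cells: HEK293-PR-A-luc, 3,000/well, 5 h settling, then 16 h compound exposure at 37C, 0% CO2.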

[18] = TOX21_PR_LUC_Followup_Agonist_viability: Viability Assessment in the Tox21 HEK293 Progesterone Receptor (PR) Agonism Luciferase Follow-Up Assay (AID 2283941; active = hit-call score of the fitted dose curve at least 0.9, where 1 is the maximum;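 also: loss of signal means cytotoxicity so actives lower viability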)
In short: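 Cytotoxicity counter-screen: ATP content by CellTiter-Glo luminescence, loss of signal = reduced viability. HEK293-PR-A-luc, 3,000 cells/well, compound exposure 16 h, 37C.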

Measured: AC50

CCCCCCCCCCCCc1ccc(O)cc1
active: DIO1 (gene 1733) 31.5 µM

O=c1c(O)c(-c2ccc(O)cc2O)oc2cc(O)cc(O)c12
active: DIO1 (gene 1733) 9.81 µM

CCCCC(CC)COC(=O)/C=C/c1ccc(OC)cc1 (stereo not drawn)
inactive: [1] | [2] | [3]

Cc1ccc(C)c(OCCCC(C)(C)C(=O)O)c1
inactive: [1] | [2] | [4] | [3] | [5] | [6] | [7]

C1CNCCN1
inactive: [8] | [5] | [6] | [7] | [9] | [10] | [11] | [12] | [13] | [14] | [15] | [16]

c1ccc2c(c1)[nH]c1ccccc12
inactive: PGR (gene 5241) | [17] | [18] | [2] | [4] | [3] | [5] | [6]
active: [1] 8.38 µM

COc1ccc(-c2coc3cc(O)cc(O)c3c2=O)cc1
active: PGR (gene 5241) 81.7 µM
inactive: [17] | [5] | [6] | [7]

N#Cc1ccc(C(c2ccc(C#N)cc2)n2cncn2)cc1
inactive: [1] | [2] | [3] | [5] | [6]

CCCCCCCCCC(C)=O
inactive: [2] | [3]

CC(=O)OCc1ccccc1
inactive: [1] | [2] | [4] | [3] | [5] | [6] | [7]

COc1ccc(C(=O)c2ccccc2)c(O)c1
inactive: [4] | [5] | [6] | [7]
active: [1] 50 µM

COC(=O)[C@H](Cc1ccccc1)NC(=O)[C@@H](N)CC(=O)O (H-Asp-Phe-OMe)
inactive: [8] | [9] | [10] | [11] | [12] | [13] | [14] | [15] | [16]

CC(=O)OC1CCCCC1C(C)(C)C (stereo not drawn)
inactive: [3] | [5] | [6] | [7]

CCc1cccc(C)c1N
inactive: [1] | [2] | [4]

CCCCCCCCCCCCCCCCCCOS(=O)(=O)O
active: DIO1 (gene 1733) 90.1 µM

CC(CCC(=O)O)(c1ccc(O)cc1)c1ccc(O)cc1
inactive: [8] | [9] | [10] | [11] | [12] | [13] | [14] | [15] | [16]

COc1cc(O)c(C(=O)c2ccccc2)cc1S(=O)(=O)O
inactive: [1] | [5] | [6] | [7]

CCCCC/C=C\C/C=C\CCCCCCCC(=O)O
active: DIO1 (gene 1733) 19.2 µM
inactive: [5] | [6] | [7]

Cc1c(C(=O)c2c[nH]n(C)c2=O)ccc(S(C)(=O)=O)c1C1=NOCC1
inactive: [8] | [5] | [6] | [7] | [9] | [10] | [11] | [12] | [13] | [14] | [15] | [16]
